Test results as given in PubChem BioAssay.
Active and inactive are the calls of the source. No rule for the calls is given here.

These compounds were tested against Pantothenate synthetase (Mycobacterium tuberculosis (strain ATCC 25618 / H37Rv)) (UniProt P9WIL5) (assay: Coupled enzyme confirmation of inhibitors against recombinant Mtb PanC (AID 375;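 also: 0% = full reaction with vehicle and 100% = no enzyme background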)). Conditions: coupled enzyme assay; at 10 µM, active compounds read high.
Sequence of Pantothenate synthetase (Mycobacterium tuberculosis (strain ATCC 25618 / H37Rv)) (P9WIL5 whole entry, looked up): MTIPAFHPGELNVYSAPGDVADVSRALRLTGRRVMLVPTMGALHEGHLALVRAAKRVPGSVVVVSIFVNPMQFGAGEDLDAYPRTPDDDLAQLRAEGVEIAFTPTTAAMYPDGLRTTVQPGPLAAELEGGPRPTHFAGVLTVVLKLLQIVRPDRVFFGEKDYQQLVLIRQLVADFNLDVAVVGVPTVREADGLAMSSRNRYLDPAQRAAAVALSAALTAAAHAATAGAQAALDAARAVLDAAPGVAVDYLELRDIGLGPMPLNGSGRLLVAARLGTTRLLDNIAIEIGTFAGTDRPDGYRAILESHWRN

| SMILES | inhibition |
| --- | --- |
| O=C1C(CCS(=O)c2ccccc2)C(=O)N(c2ccccc2)N1c1ccccc1 (stereo not given) | 0% (inactive) |
| Cc1cc(C)n(C(=O)CCCCCC(=O)n2nc(C)cc2C)n1 | 6% (inactive) |
| O=C(c1ccc(Cl)cc1)N1CCCCC(Sc2nnc(-c3ccc4c(c3)OCO4)o2)C1=O (stereo not given) | 3% (inactive) |
| O=C(C1CCN(S(=O)(=O)c2cnc[nH]2)CC1)N1CCN(c2ncccn2)CC1 | 0% (inactive) |
| CCSC1(SCC)N=C(N)C2(C#N)C(c3ccccc3)NC(C)=C(C)C12C#N (stereo not given) | 0% (inactive) |
| Cn1nc(C(=O)Nc2cccc(C(F)(F)F)c2)ccc1=O | 0% (inactive) |
| CCC1CCCCN1C(=O)CSc1nnc(-c2ccc(OC)cc2)o1 (stereo not given) | 0% (inactive) |
| CCc1nnc(SCC(=O)NC2CCCCC2)nc1CC | 1% (inactive) |
| C[N+](C)(C)CCOP(=O)([O-])OC[C@H](O)CO | 1% (inactive) |
| Cc1ccc2cc3cc(C(=O)N4CC(C)CC(C)C4)oc3nc2c1 (stereo not given) | 3% (inactive) |
| Cc1ccccc1OCc1nc2ccccc2c(=O)n1/N=C/c1ccco1 | 0% (inactive) |
| CCCC1CCC(C(=O)Nn2c(C)nc3ccccc3c2=O)CC1 (stereo not given) | 8% (inactive) |
| Cn1nnnc1SCC(=O)N1CCN(c2ccccc2)CC1 | 0% (inactive) |
| Cc1[nH]c(=O)[nH]c(=O)c1S(=O)(=O)N(C)Cc1ccccc1 | 0% (inactive) |
| C=CCN1C(=O)/C(=C2\SC(N3CCOCC3)=NC2=O)c2cc(Br)ccc21 | 0% (inactive) |
| COc1ccccc1-n1cnnc1SCC(=O)c1ccc[nH]1 | 3% (inactive) |
| Cc1cc(NS(=O)(=O)Cc2ccccc2)cc(C)c1OCC(=O)N1CCOCC1 | 4% (inactive) |
| Cc1nnc2c3ccccc3c(-c3ccccc3)nn12 | 0% (inactive) |
| COc1ccc2oc(C)c(C(=O)Cn3ccnc3)c2c1 | 0% (inactive) |
| CCN1CCN(Cc2nc3c(c(=O)n(C)c(=O)n3C)n2CC(=O)c2ccccc2)CC1 | 2% (inactive) |

| SMILES | inhibition |
| --- | --- |
| COc1ccc(C2C(C(=O)Nc3cccnc3)=C(C)Nc3nc(-c4cccs4)nn32)cc1OC (stereo not given) | 6% (inactive) |
| Cc1nnc(NC(=O)CSc2nnc(-c3ccc(S(=O)(=O)N4CCCC4)cc3)n2C)s1 | 8% (inactive) |
| CCOC(=O)c1ccc(N2C(=O)C3CC=CCC3C2=O)cc1 (stereo not given) | 1% (inactive) |
| Cc1nn(C(=O)c2ccc3c(c2)OCO3)c(N)c1-c1ccccc1 | 0% (inactive) |
| CCN(CC)C(=O)Oc1ccccc1NC(C)=O | 1% (inactive) |
| Cc1ccc(S(=O)(=O)Cn2nnnc2C(C(C)C)N2CCN(C(=O)c3ccco3)CC2)cc1 (stereo not given) | 0% (inactive) |
| COc1ccc(N(CC(=O)NCCSC(C)(C)C)S(C)(=O)=O)c(OC)c1 | 2% (inactive) |
| Cn1c(=O)[nH]c(=O)c2c1nc(N1CCNCC1)n2Cc1cccc2ccccc12 | 8% (inactive) |
| Cc1ccc(Nc2nc(Oc3ccc(=O)[nH]n3)nc(N(C)C)n2)cc1 | 0% (inactive) |
| NS(=O)(=O)c1cc2c(cc1Cl)NCNS2(=O)=O | 0% (inactive) |
| COc1cccc(Oc2ccc(N)cn2)c1 | 0% (inactive) |
| Cc1ccnc(NS(=O)(=O)c2ccc(N=CC3=C(O)CC(C)(C)CC3=O)cc2)n1 | 11% (inactive) |
| CN1CCN(C2=Nc3ccccc3Oc3ccc(Cl)cc32)CC1 | 4% (inactive) |
| CC(C)(C)OC(=O)N1CCC(C(=O)N2CCCCCC2)CC1 | 5% (inactive) |
| CCn1c(C)nc2cc(C(=O)OC(C(F)(F)C(F)F)C(F)(F)C(F)F)ccc21 | 0% (inactive) |
| Nc1nc(C2C(=O)CCCC2=O)cs1 | 0% (inactive) |
| COc1ccc(OCc2nc(C#N)c(N3CCN(c4ccc(OC)cc4)CC3)o2)cc1 | 2% (inactive) |
| CC(=O)N(c1ccc(Br)cc1)C1C=CS(=O)(=O)C1 (stereo not given) | 2% (inactive) |
| O=C(Cn1c(=O)n(CC2CCCO2)c(=O)c2ccccc21)c1ccccc1 (stereo not given) | 0% (inactive) |
| COc1ccc(C(=O)N2CCN(C3CCC(c4ccccc4)CC3)CC2)cc1OC (stereo not given) | 2% (inactive) |
